From ChEMBL document CHEMBL3988442, “University of Dundee, Small-Polar-MMV Screening Library” (2021)
In all, about 69,000 compounds went through this assay and about 1,000 (1.4%) showed an effect of 50% or more. Only a selection was taken, and strong results are over-represented in it overall.

System: Leishmania donovani
Assay: Leishmania intramacrophage assay
Type: functional, organism-based
Set-up: scale not given: in the data most compounds retested in dose-response had high values

How did the “Percent Effect” value (30.3 µM, […]) turn out when `c1c(CN2CCOCC2)nc2n1CCN(CC1CC1)C2` was run?
The value was 2.759%.

For `CCc1csc(C2CCCN(C(=O)c3ccco3)C2)n1` (stereo unspecified), which “Percent Effect” value (30 µM) is on record?
The value was -22.84%.

Which “Percent Effect” value (30.3 µM, […]) does the source give for `Cc1cccc(NS(=O)(=O)c2cc(C(=O)O)oc2C)c1` here?
Its value is 8.685%.

For `COC(=O)c1ccn(COc2ccccc2Cl)n1`, which “Percent Effect” value (30.3 µM, […]) is on record?
The value was -5.219%.

How did the “Percent Effect” value (30.3 µM, […]) turn out when `CC(C)(C)NC(=O)c1ccn(COc2c(Cl)cccc2Cl)n1` was run?
The value was 6.361%.

`CC(C)(C)NC(=O)c1ccn(COc2ccccc2Cl)n1` was tested. Which “Percent Effect” value (30.3 µM, […]) did it give?
Its value is 62.54%.

`c1nc(N2CCOC(Cn3cncn3)C2)c2cc[nH]c2n1` (stereo unspecified) was tested. Which “Percent Effect” value (30 µM) did it give?
The value was 24.06%.

For `COCCN1CCCC(c2ncc(C(=O)N(C)C)c(C)n2)C1` (stereo unspecified), which “Percent Effect” value (30.3 µM, […]) is on record?
The value was -9.482%.

How did the “Percent Effect” value (30.3 µM, […]) turn out when `Cc1nc(NCC2CC2)nc2c1COCC21CCN(C(=O)C(C)(C)C)C1` (stereo unspecified) was run?
The value was -5.86%.

Which “Percent Effect” value (30 µM, 30.03 µM) does the source give for `COCCC(=O)N1CCC2(COCc3c(C)nc(NCC4CC4)nc32)C1` (stereo unspecified) here?
Its value is 4.108%.

How did the “Percent Effect” value (30.3 µM, […]) turn out when `Cc1nc(NCC2CC2)nc2c1COCC21CCN(C(=O)NC(C)C)C1` (stereo unspecified) was run?
Its value is 52.42%.

`Cn1ccnc1CN1CCC2(CC1)COC2.O=C(O)C(F)(F)F` was tested. Which “Percent Effect” value (30.3 µM, […]) did it give?
The value was 21.73%.

`O=C(CN1CC(c2ccccc2)CC1=O)NCc1cc2n(n1)CCNC2` (stereo unspecified) was tested. Which “Percent Effect” value (30.3 µM, […]) did it give?
The value was 29.23%.

With `O=C(CN1CCOc2ccccc2C1)NCc1cc2n(n1)CCNC2` as the molecule, how does the “Percent Effect” value (30.3 µM, […]) read?
Its value is 5.311%.

`c1ccc(C2CCCN(Cc3cc4n(n3)CCNC4)CC2)cc1` (stereo unspecified) was tested. Which “Percent Effect” value (30.3 µM, […]) did it give?
Its value is 58.47%.

`O=C(CN1CCC(c2ccccc2)CC1)NCc1cc2n(n1)CCNC2` was tested. Which “Percent Effect” value (30.3 µM, […]) did it give?
The value was 55.19%.

Which “Percent Effect” value (30.3 µM, […]) does the source give for `CC(=O)N1CC[C@H]2OCC[C@@]2(C(=O)NCCc2ccccn2)C1.O=C(O)C(F)(F)F` here?
The value was -0.5887%.

How did the “Percent Effect” value (30 µM) turn out when `CNc1snc(C)c1C(=O)N1CCCC(n2cccn2)C1` (stereo unspecified) was run?
Its value is 20.79%.

How did the “Percent Effect” value (30.3 µM, […]) turn out when `N#Cc1ccccc1N1CCCN(C(=O)CCc2ccco2)CC1` was run?
The value was 17.14%.

How did the “Percent Effect” value (30.3 µM, […]) turn out when `CN(C(=O)C1(C#N)CCCCC1)c1nccs1` was run?
The value was 12.59%.

`Cc1ccoc1C(=O)N1Cc2c(Cn3ccnc3)nn(C)c2C1.O=C(O)C(F)(F)F` was tested. Which “Percent Effect” value (30.3 µM, […]) did it give?
Its value is 12.09%.

With `Cn1nc(Cn2ccnc2)c2c1CN(Cc1ccoc1)C2.O=C(O)C(F)(F)F.O=C(O)C(F)(F)F` as the molecule, how does the “Percent Effect” value (30.3 µM, […]) read?
The value was 2.195%.

For `Cn1nc(Cn2ccnc2)c2c1CN(C(=O)c1ccoc1)C2.O=C(O)C(F)(F)F`, which “Percent Effect” value (30.3 µM, […]) is on record?
Its value is 54.37%.

With `COCc1nc2n(n1)CCCC2Nc1nc(C)ns1` (stereo unspecified) as the molecule, how does the “Percent Effect” value (30.3 µM, […]) read?
The value was -12.79%.

With `O=C(CC1CCC2(CC1)CCN(Cc1nccs1)CC2)N1CC=CC1` as the molecule, how does the “Percent Effect” value (30.3 µM, […]) read?
Its value is -13.52%.

With `NC(=O)CCSc1ccccc1NCc1ccc(Cl)s1` as the molecule, how does the “Percent Effect” value (30.3 µM, […]) read?
Its value is 57.16%.

With `NC(=O)C(NC(=O)CCc1ccc(Cl)s1)c1ccccc1` (stereo unspecified) as the molecule, how does the “Percent Effect” value (30.3 µM, […]) read?
The value was 20.24%.

How did the “Percent Effect” value (30.3 µM, […]) turn out when `NC(=O)C(NCc1ccc(Cl)s1)c1ccccc1` (stereo unspecified) was run?
The value was 22.99%.

For `Cc1ccc(CNc2ccccc2SCCC(N)=O)s1`, which “Percent Effect” value (30.3 µM, […]) is on record?
The value was 58.74%.

With `CC(C)(C)c1nc(CNc2ccccc2SCCC(N)=O)cs1` as the molecule, how does the “Percent Effect” value (30.3 µM, […]) read?
The value was -34.53%.

Which “Percent Effect” value (30.3 µM, […]) does the source give for `CC(C)(C)c1ncc(CNc2ccccc2SCCC(N)=O)s1` here?
The value was -11.51%.

`Cc1nn(C)c(C)c1CN(C)C(=O)c1cccc(CCC(C)(C)O)c1` was tested. Which “Percent Effect” value (30.3 µM, […]) did it give?
The value was 45.36%.

How did the “Percent Effect” value (30.3 µM, […]) turn out when `O=C(O)C(F)(F)F.O=C(c1ccc[nH]1)N1CCCn2c(CNC3CCC3)nnc2C1` was run?
Its value is 19.78%.

`Cc1ccccc1-c1cncc(C2CCN(C3CCOCC3)CC2)n1` was tested. Which “Percent Effect” value (30.3 µM, […]) did it give?
The value was -12.97%.

Which “Percent Effect” value (30.3 µM, […]) does the source give for `C1CCC(c2nc3c(c(N4CC(N5CCOCC5)C4)n2)CCNCC3)C1` here?
Its value is 33.91%.

How did the “Percent Effect” value (30.3 µM, […]) turn out when `NCC1CCN(c2nc(C3CCCC3)nc3c2CCNCC3)C1` (stereo unspecified) was run?
The value was -3.279%.

`C1CCC(c2nc3c(c(N4CCN5CCCC5C4)n2)CCNCC3)C1` (stereo unspecified) was tested. Which “Percent Effect” value (30.3 µM, […]) did it give?
The value was 52.04%.

For `CCc1cn[nH]c1C1CCN(c2cc(C)c3cccc(OC)c3n2)CC1`, which “Percent Effect” value (30.3 µM, […]) is on record?
The value was 13.27%.

`Cn1cnc(-c2nc(C(=O)NCCN3CCCC3)c3ccccn23)c1` was tested. Which “Percent Effect” value (30.3 µM, […]) did it give?
The value was 50.91%.

For `COCCNC(=O)c1nc(-c2cn(C)cn2)n2ccccc12`, which “Percent Effect” value (30.3 µM, […]) is on record?
Its value is 36.99%.

For `Cn1cnc(-c2nc(C(=O)NCCN3CCOCC3)c3ccccn23)c1`, which “Percent Effect” value (30.3 µM, […]) is on record?
The value was 40.37%.

`COCCN1CCN(Cc2nccs2)[C@H]2CS(=O)(=O)C[C@H]21` was tested. Which “Percent Effect” value (30.3 µM, […]) did it give?
Its value is -6.4%.

`O=C(NCCC(=O)N1CCCC1)c1nn(-c2ccccc2F)cc1O` was tested. Which “Percent Effect” value (30 µM, 30.03 µM) did it give?
Its value is -0.1897%.

How did the “Percent Effect” value (30.3 µM, […]) turn out when `Cc1ncsc1CCC(=O)N1CCn2cccc2C1c1cccnc1` (stereo unspecified) was run?
The value was 18.51%.

`CNS(=O)(=O)c1ccc(CN(C)Cc2nc3ccc(F)cc3[nH]2)cc1` was tested. Which “Percent Effect” value (30.3 µM, […]) did it give?
Its value is -17.23%.

Which “Percent Effect” value (30.3 µM, […]) does the source give for `CN(Cc1cnc(C(C)(C)C)nc1)Cc1nc2ccc(F)cc2[nH]1` here?
Its value is 52.7%.

`Cc1ccc(CN(C)Cc2nc3ccc(F)cc3[nH]2)cn1` was tested. Which “Percent Effect” value (30.3 µM, […]) did it give?
Its value is 12.06%.

With `Cc1c(C(=O)NCC2CCS(=O)(=O)C2)cnn1-c1ccccc1` (stereo unspecified) as the molecule, how does the “Percent Effect” value (30.3 µM, […]) read?
Its value is -5.688%.

How did the “Percent Effect” value (30.3 µM, […]) turn out when `CN(C)C(=O)c1cccnc1-c1ccc2c(c1)OCO2` was run?
Its value is 11.7%.

Which “Percent Effect” value (30.3 µM, […]) does the source give for `C[C@@H]1CN(Cc2cc3ccccc3n2C)CC[C@]1(C)O` here?
Its value is 19.22%.

`C[C@@H]1CN(Cc2cc3ccccc3n2C)CC[C@@]1(O)C1CC1` was tested. Which “Percent Effect” value (30.3 µM, […]) did it give?
The value was 34.38%.
